# Target: CDKL2
# Assay: pooled miR-30 sensor sort-seq; sequence = guide strand
# Conditions: shRNA
# Note: reference of the scale not given here.
row,Sequence,sensor-assay potency score (higher = more potent)
1,TTAGTAACTTGATTTCTCGCAT,0.346
2,TTCAACTAAGGAATCATCTTTT,0.409
3,TAGATAAAGAAACATTTCTGGC,-0.719
4,TTTAACTGTAGTTCTTGGGAAA,-0.938
5,TACTTTTAACTGTAGTTCTTGG,-0.4
6,TTTAAATAGTTTATAATCCTTA,-0.355

# Target: CDKN2B
# Assay: as above
# Conditions: shRNA
row,Sequence,sensor-assay potency score (higher = more potent)
1,TGCACCGGTCGGGTGAGAGTGG,-1.46
2,TATTTCTTAGTCTGACCTCTGC,-0.197
3,TTGGAGTGAACGCATCGACTGC,-0.833
4,TTTTAGCATCTGTCGTCGCTTG,0.0607
5,TTTAGCATCTGTCGTCGCTTGC,0.0347
6,ATCATGCACCGGTCGGGTGAGA,-1.72
7,TTTCTTAGTCTGACCTCTGCAC,0.0018
8,TATAATGATCAAGCAACCCTGG,0.0689
9,AAACGGTTGACTCCGTTGGGAT,-1.42
10,TGTCGCACCTTCTCCACTAGTC,-0.304
11,AGGTACCCTGCAACGTCGCGGT,-1.5
12,TAATTTACTGCATAAGTGCATC,-0.823
13,TTTTTCAGCAATCTTTTGGGAA,-0.00426
14,TTCCAGGAGCTGTCGCACCTTC,-0.732
15,TTGACTCCGTTGGGATCCGCGC,-1.43
16,TAAGAAAATAAAGTCGTTGTGG,0.511
17,TCCCGAAACGGTTGACTCCGTT,-1.06
18,TAGTCTGACCTCTGCACCCTGA,-1.07
19,TCATCCTGTGTAGTCTGCCTGC,-0.705
20,TGCGCAGGTACCCTGCAACGTC,-1.43
21,TAGCATCTGTCGTCGCTTGCAC,-0.163
22,TTTACTGCATAAGTGCATCTAT,0.135
23,TTAACTGAGAGCCACTAGTTAT,-1.26

# Target: CEACAM7
# Assay: as above
# Conditions: shRNA
row,Sequence,sensor-assay potency score (higher = more potent)
1,TAGAGGTCTAACTCTAACAGGG,-0.585
2,AACTTGCTTGTACTGACTCATA,-1.59
3,TATAATTCGATAGTTGGCATGC,-0.121
4,TAACGTTCTGGATCAGCAGGGT,0.257
5,TACTTCTTCATTCACAAGATTT,-1.52
6,AAGATTTTCTTTTATAACGTGT,0.163
7,TATTGTCTCTCGACCGTTGTGT,0.904
8,TTATATTTTTTACATATCCTAT,-0.681
9,TGACTCATAGCGGACATTCAGG,-0.817
10,TCGATAGTTGGCATGCACCCTT,-0.656
11,TTGACTTATATTTTTTACATAT,-1.26
